Test results published in paper PMC5700166.
Where a chain is given by its changes, count along the chain named.

How the values were obtained:
Test in all cases: protein-binding microarray (PBM); PBM: ~300 nM protein, 6 mM HEPES pH 7.8, 80 mM KCl, 0.5 mM EDTA, 0.5 mM EGTA, 6% glycerol, 35 ng/ul poly-dIdC, 1% milk, 1 h, room temperature; Ap Aiptasia and Nv Nematostella (sea anemones) / Co Capsaspora / Aq Amphimedon (sponge) / Dm Drosophila / Hu human; RHD is the Rel homology domain; high values mean tight binding
Details in all cases: dsDNA, one strand shown
[1] = biological target: T1, GST-Ap-NF-kB RHD (Exaiptasia pallida (Aiptasia), UniProt A0A913YAJ5 2-422)
T1 sequence: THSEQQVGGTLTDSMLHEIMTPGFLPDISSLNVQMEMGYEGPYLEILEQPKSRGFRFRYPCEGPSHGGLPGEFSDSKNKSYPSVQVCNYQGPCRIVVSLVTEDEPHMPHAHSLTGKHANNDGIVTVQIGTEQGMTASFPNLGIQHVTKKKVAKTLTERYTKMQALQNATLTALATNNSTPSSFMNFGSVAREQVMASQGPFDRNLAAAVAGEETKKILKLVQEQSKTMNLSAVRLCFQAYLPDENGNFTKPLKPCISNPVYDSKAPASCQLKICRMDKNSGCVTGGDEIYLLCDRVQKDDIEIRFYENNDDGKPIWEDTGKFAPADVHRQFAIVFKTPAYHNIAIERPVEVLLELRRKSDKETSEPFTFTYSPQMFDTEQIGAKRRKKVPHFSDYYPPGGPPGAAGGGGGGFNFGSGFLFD

[2] = biological target: T2, GST-Nv-NF-kB (Cys allele) (Nematostella vectensis, UniProt E5G601 2-411)
T2 sequence: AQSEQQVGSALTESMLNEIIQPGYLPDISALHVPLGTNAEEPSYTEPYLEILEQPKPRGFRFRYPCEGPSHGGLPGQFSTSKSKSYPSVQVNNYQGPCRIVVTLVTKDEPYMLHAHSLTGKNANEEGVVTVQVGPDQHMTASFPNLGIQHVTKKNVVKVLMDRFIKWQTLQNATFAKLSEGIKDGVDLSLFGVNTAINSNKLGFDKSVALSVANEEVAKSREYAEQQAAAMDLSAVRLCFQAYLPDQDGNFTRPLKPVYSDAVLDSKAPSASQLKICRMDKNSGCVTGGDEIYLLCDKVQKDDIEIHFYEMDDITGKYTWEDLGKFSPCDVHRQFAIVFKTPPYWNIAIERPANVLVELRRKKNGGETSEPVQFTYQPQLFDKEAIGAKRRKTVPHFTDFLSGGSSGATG

[3] = biological target: T3, GST-Nv-NF-kB (Ser allele) (Nematostella vectensis, UniProt A7UNT2 2-411)
T3 sequence: T2 sequence with Q21R, C66S, S207N, E215Q, V217A, E225K, A268E, D399E

[4] = biological target: T4, GST-Co-NF-kB (Capsaspora owczarzaki, UniProt F1ARL5 200-546)
T4 sequence: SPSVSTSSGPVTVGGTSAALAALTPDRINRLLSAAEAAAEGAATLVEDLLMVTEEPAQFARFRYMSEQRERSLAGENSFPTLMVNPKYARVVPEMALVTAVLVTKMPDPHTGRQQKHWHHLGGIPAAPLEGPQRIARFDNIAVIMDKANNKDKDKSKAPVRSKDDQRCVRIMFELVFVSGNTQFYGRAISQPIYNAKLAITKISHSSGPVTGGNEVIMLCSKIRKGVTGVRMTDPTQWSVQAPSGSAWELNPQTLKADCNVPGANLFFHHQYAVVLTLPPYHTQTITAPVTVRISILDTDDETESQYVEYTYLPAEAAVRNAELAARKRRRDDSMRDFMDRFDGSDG

[5] = biological target: T5, GST-Dm-Relish (Drosophila melanogaster, UniProt Q94527 99-473)
T5 sequence: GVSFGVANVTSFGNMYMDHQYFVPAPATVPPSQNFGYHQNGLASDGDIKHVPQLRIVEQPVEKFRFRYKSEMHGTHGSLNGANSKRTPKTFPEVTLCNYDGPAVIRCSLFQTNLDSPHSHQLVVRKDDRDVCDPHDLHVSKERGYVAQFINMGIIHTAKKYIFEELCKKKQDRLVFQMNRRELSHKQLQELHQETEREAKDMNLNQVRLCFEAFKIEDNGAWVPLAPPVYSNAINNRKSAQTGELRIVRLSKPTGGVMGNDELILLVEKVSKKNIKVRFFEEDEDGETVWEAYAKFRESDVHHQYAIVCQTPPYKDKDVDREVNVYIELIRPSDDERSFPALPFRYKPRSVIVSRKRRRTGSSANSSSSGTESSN

[6] = biological target: T6, GST-Aq-NF-kB (Amphimedon queenslandica, UniProt A9Y5G7 2-389)
T6 sequence: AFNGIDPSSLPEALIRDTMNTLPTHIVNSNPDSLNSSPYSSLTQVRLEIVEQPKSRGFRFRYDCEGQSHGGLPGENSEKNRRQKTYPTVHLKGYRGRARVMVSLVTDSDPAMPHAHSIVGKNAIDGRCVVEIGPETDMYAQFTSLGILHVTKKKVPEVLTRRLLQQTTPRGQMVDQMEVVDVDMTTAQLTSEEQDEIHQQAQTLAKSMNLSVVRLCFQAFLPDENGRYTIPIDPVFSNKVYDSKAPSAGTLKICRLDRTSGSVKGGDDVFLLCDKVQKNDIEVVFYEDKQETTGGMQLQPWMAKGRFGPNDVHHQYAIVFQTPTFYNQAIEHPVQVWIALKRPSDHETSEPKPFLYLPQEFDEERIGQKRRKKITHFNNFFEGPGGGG

[7] = biological target: GST-Hu-p50 (Homo sapiens, UniProt P19838 7-356)
GST-Hu-p50, sequence (P19838 7-356): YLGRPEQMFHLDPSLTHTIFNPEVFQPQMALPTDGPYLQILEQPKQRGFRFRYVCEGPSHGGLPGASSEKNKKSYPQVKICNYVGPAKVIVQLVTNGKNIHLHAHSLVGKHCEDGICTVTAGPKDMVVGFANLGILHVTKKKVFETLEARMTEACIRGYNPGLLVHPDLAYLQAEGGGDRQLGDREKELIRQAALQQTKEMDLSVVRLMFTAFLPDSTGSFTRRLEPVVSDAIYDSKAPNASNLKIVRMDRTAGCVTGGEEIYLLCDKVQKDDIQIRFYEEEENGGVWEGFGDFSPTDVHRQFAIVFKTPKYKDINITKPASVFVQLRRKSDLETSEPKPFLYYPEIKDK

| Sequence | binding signal [1] | binding signal [2] | binding signal [3] | binding signal [4] | binding signal [5] | binding signal [6] | binding signal [7] |
| --- | --- | --- | --- | --- | --- | --- | --- |
| CCGATTAACATCAGGGGGGTACCTGATGTTAATCGGGTCTTGATTCGCTTGACGCTGCTG | 5.8 z-score | 3.31 z-score | 3.85 z-score | 4.86 z-score | 5.81 z-score | 5.74 z-score | 4.26 z-score |
| CCGATTAACATCAGAGGATTCCCTGATGTTAATCGGGTCTTGATTCGCTTGACGCTGCTG | 3.72 z-score | 4.52 z-score | 4.31 z-score | 2.44 z-score | 7.61 z-score | 4.43 z-score | 2.84 z-score |
| CCGATTAACATCAAGGGGGAATCTGATGTTAATCGGGTCTTGATTCGCTTGACGCTGCTG | 8.47 z-score | 8.91 z-score | 9.87 z-score | 8.32 z-score | 6.04 z-score | 6.38 z-score | 7.36 z-score |
| CCGATTAACATCAGGGGAGTTCATGATGTTAATCGGGTCTTGATTCGCTTGACGCTGCTG | 5.95 z-score | 4.23 z-score | 4.73 z-score | 3.54 z-score | 3.15 z-score | 3.96 z-score | 4.11 z-score |
| CCGATTAACATCAAACTTCCCCGTGATGTTAATCGGGTCTTGATTCGCTTGACGCTGCTG | 6.81 z-score | 8.41 z-score | 8.97 z-score | 8.65 z-score | 7.92 z-score | 7.04 z-score | 6.45 z-score |
| CCGATTAACATCACGGGGAACTCTGATGTTAATCGGGTCTTGATTCGCTTGACGCTGCTG | 6.71 z-score | 6.61 z-score | 6.85 z-score | 6.94 z-score | 7.12 z-score | 4.95 z-score | 4.53 z-score |
| CCGATTAACATCACGGGAATACCTGATGTTAATCGGGTCTTGATTCGCTTGACGCTGCTG | 4.13 z-score | 3.29 z-score | 2.87 z-score | 3.47 z-score | 6.3 z-score | 5.81 z-score | 1.75 z-score |
| CCGATTAACATCAGGAAACCCCATGATGTTAATCGGGTCTTGATTCGCTTGACGCTGCTG | 5.38 z-score | 4.14 z-score | 2.64 z-score | 1.76 z-score | 8.23 z-score | 4.84 z-score | 4.69 z-score |
| CCGATTAACATCAAATTTCCCGGTGATGTTAATCGGGTCTTGATTCGCTTGACGCTGCTG | 4.14 z-score | 4.99 z-score | 4.8 z-score | 6.34 z-score | 3.56 z-score | 4.88 z-score | 4.39 z-score |
| CCGATTAACATCAGGGGATGCACTGATGTTAATCGGGTCTTGATTCGCTTGACGCTGCTG | 4.3 z-score | 4.83 z-score | 6.02 z-score | 2.97 z-score | 9.57 z-score | 5.85 z-score | 4.77 z-score |
| CCGATTAACATCAGGGGAAAAGATGATGTTAATCGGGTCTTGATTCGCTTGACGCTGCTG | 5.46 z-score | 6.76 z-score | 9.01 z-score | 7.74 z-score | 1.82 z-score | 4.78 z-score | 5.18 z-score |
| CCGATTAACATCAGGGGAGACCCTGATGTTAATCGGGTCTTGATTCGCTTGACGCTGCTG | 6.47 z-score | 4.51 z-score | 4.3 z-score | 3.35 z-score | 6.91 z-score | 6.37 z-score | 3.38 z-score |
| CCGATTAACATCACGGGGATTCCTGATGTTAATCGGGTCTTGATTCGCTTGACGCTGCTG | 9.77 z-score | 9.58 z-score | 8.87 z-score | 4.28 z-score | 10.6 z-score | 7.41 z-score | 6.46 z-score |
| CCGATTAACATCAAAAATCCCCTTGATGTTAATCGGGTCTTGATTCGCTTGACGCTGCTG | 10.4 z-score | 12.3 z-score | 13.5 z-score | 4.34 z-score | 10.1 z-score | 8.57 z-score | 8.54 z-score |
| CCGATTAACATCAGCTAATTCCCTGATGTTAATCGGGTCTTGATTCGCTTGACGCTGCTG | 1.96 z-score | 3.33 z-score | 3.36 z-score | 1.82 z-score | 1.18 z-score | 3.15 z-score | 2.27 z-score |
| CCGATTAACATCAGGATTCCCCCTGATGTTAATCGGGTCTTGATTCGCTTGACGCTGCTG | 11.3 z-score | 10.5 z-score | 9.81 z-score | 8.01 z-score | 10.2 z-score | 8.67 z-score | 7.26 z-score |
| CCGATTAACATCAGGGGGAACTATGATGTTAATCGGGTCTTGATTCGCTTGACGCTGCTG | 6.91 z-score | 5.64 z-score | 7.61 z-score | 9.06 z-score | 4.89 z-score | 4.97 z-score | 5.9 z-score |
| CCGATTAACATCAGCAATTTCCCTGATGTTAATCGGGTCTTGATTCGCTTGACGCTGCTG | 3.13 z-score | 4.55 z-score | 5.81 z-score | 3.47 z-score | 1.78 z-score | 3.79 z-score | 3.52 z-score |
| CCGATTAACATCACACTACCCCCTGATGTTAATCGGGTCTTGATTCGCTTGACGCTGCTG | 4.66 z-score | 2.12 z-score | 4.06 z-score | 3.89 z-score | 1.77 z-score | 2.65 z-score | 3.3 z-score |
| CCGATTAACATCAAGAAAACCCCTGATGTTAATCGGGTCTTGATTCGCTTGACGCTGCTG | 6.98 z-score | 7.2 z-score | 6.87 z-score | 2.44 z-score | 7.76 z-score | 6.52 z-score | 6.8 z-score |
| CCGATTAACATCAAAGAACCCCCTGATGTTAATCGGGTCTTGATTCGCTTGACGCTGCTG | 8 z-score | 6.95 z-score | 7.44 z-score | 3.51 z-score | 8.69 z-score | 6.42 z-score | 6.47 z-score |
| CCGATTAACATCAGGGGAAACAATGATGTTAATCGGGTCTTGATTCGCTTGACGCTGCTG | 5.65 z-score | 7.25 z-score | 9.76 z-score | 8.67 z-score | 3.09 z-score | 4.59 z-score | 5.36 z-score |
| CCGATTAACATCAAGGGGGTACCTGATGTTAATCGGGTCTTGATTCGCTTGACGCTGCTG | 5.62 z-score | 3.48 z-score | 4.15 z-score | 2.65 z-score | 3.15 z-score | 3.5 z-score | 3.89 z-score |
| CCGATTAACATCACATGTTTCCCTGATGTTAATCGGGTCTTGATTCGCTTGACGCTGCTG | 2.33 z-score | 3.31 z-score | 4.21 z-score | 4.5 z-score | 1.48 z-score | 4.01 z-score | 1.17 z-score |
